# Measured values published in PubChem BioAssay (NCATS).
# Several values for one entry are separate records, joined by “and”; a condition that tells them apart may be missing. Equal entries are not always repeated. Records with an inconclusive call do not appear. Some structures have more than one record in an assay (separate samples or runs), and their calls can disagree. Activity calls are given as the source filed them. Calls follow the shape of the dose curve; as a rule, active = well fitted curve in the direction sought with a large enough effect; inconclusive = small, poorly fitted or top-dose-only effect, or another doubt; inactive = no such curve, though single readings can be large; an effect the other way counts as inactive or inconclusive.
# Experiments:
# [1] = Viability qHTS for spleen associated tyrosine kinase inhibitor (SYKi) naive MV4-11 cells (AID 1963823); conditions: MV4-11 AML viability, CellTiter-Glo luminescence, 72 h; series mostly up to 45 µM; also: nearly all actives have a fitted effect of over 40% in size
# How it was run: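 Viability of MV4-11 AML cells lacking prior SYK inhibitor exposure is scored by CellTiter-Glo luminescence following 72 hr compound incubation at 37 C, 5% CO2, seeded at 500 cells per well.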
# [2] = Viability qHTS for spleen associated tyrosine kinase inhibitor (SYKi) drug resistant MV4-11 cells (AID 1963824); conditions: SYKi-resistant MV4-11 viability, CellTiter-Glo, 72 h; series mostly up to 45 µM; also: nearly all actives have a fitted effect of over 35% in size
# How it was run: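 SYK inhibitor-resistant MV4-11 AML cells, 500 per well, added to predispensed compounds and incubated 72 hr at 37 C, 5% CO2. Viability measured by CellTiter-Glo luminescence after 10 min at room temperature.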
# [3] = Quantitative highthroughput screen to assess conditional lethalithy of P12 Ichikawa cells grown in Human Plasma-Like Medium with dialyzed fetal bovine serum (HPLM+ds) (AID 1963879); conditions: ATP luminescence, 48 h; Potency: viability; series mostly up to 45.8 µM; also: nearly all actives have a fitted effect of over 35% in size
# How it was run: (§1)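 Each medium arm—HPLM with 10% dialyzed FBS, or RPMI1640 with 5 mM glucose and 10% untreated or dialyzed FBS—was screened against an 11-point, 3-fold compound titration for 48 h at 37 °C, with CellTiter-Glo luminescence as endpoint.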
# [4] = Quantitative highthroughput screen to assess conditional lethalithy of P12 Ichikawa cells grown in RPMI1640 with untreated serum (RPMI+s) (AID 1963881); conditions: ATP luminescence, 48 h; Potency: viability; series mostly up to 45.8 µM; also: nearly all actives have a fitted effect of over 35% in size;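 as to Viability: 100% = DMSO wells and 0% = empty wells without cells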
# How it was run: as §1
# [5] = Quantitative highthroughput screen to assess conditional lethalithy of SEM cells grown in Human Plasma-Like Medium with dialyzed fetal bovine serum (HPLM+ds) (AID 1963882); conditions: SEM B-ALL cells in HPLM+ds, CellTiter-Glo viability, 48 h; series mostly up to 45.8 µM; also: nearly all actives have a fitted effect of over 35% in size
# How it was run: as §1
# [6] = Quantitative highthroughput screen to assess conditional lethalithy of SEM cells grown in RPMI1640 with unreated serum (RPMI+s) (AID 1963883); conditions: SEM B-ALL cells, CellTiter-Glo viability, 48 h; series mostly up to 45.8 µM; also: nearly all actives have a fitted effect of over 35% in size;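 as to Viability: 100% = DMSO wells and 0% = empty wells without cells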
# How it was run: as §1
# [7] = Quantitative highthroughput screen to assess conditional lethalithy of SEM cells grown in RPMI1640 with dialyzed fetal bovine serum (RPMI+ds) (AID 1963884); conditions: SEM B-ALL cells, RPMI+dialyzed FBS, CellTiter-Glo viability, 48 h; series mostly up to 45.8 µM; also: nearly all actives have a fitted effect of over 35% in size;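 as to Viability: 100% = DMSO control wells and 0% = empty wells without cells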
# How it was run: as §1
# [8] = Quantitative highthroughput screen to assess conditional lethalithy of P12 Ichikawa cells grown in RPMI1640 with dialyzed fetal bovine serum (RPMI+ds) (AID 1963880); conditions: ATP luminescence, 48 h; Potency: P12-Ichikawa viability; series mostly up to 45.8 µM; also: nearly all actives have a fitted effect of over 35% in size;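 as to Viability: 100% = DMSO wells and 0% = empty wells on each plate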
# How it was run: as §1
# [9] = Cellular viability qHTS for adrenocortical cancer (ACC) cell line SW-13 (AID 1963989); conditions: SW-13 ACC cells viability, CellTiter-Glo, 48 h; activity (max response): stronger effect = lower value; also: nearly all actives have a fitted effect of over 65% in size;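 as to activity (max response): cells grown in serum-free medium with ITS supplement; % is scaled to controls: 0 for no effect and ±100 for the full control effect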
# How it was run: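 IC50 and maximal-response values come from four-parameter logistic fits of titration data. SW-13 cells in serum-free medium received compounds (up to 46 uM final) for 48 h before CellTiter-Glo luminescence.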
# [10] = Cellular viability qHTS for adrenocortical cancer (ACC) cell line NCI-H295R (AID 1963990); conditions: CellTiter-Glo ATP luminescence, 48 h; series mostly up to 46.1 µM; also: nearly all actives have a fitted effect of over 60% in size
# How it was run: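 Adrenocortical carcinoma cells, suspended at 300 000 cells/mL in serum-free DMEM plus ITS, rested overnight before pin transfer of compound. After two days' incubation, ATP-dependent luminescence was recorded and curve-fitted.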
# Potency is read from the fitted curve at half-maximal effect.
SMILES,Potency [1],Potency [2],Potency [3],Potency [4],Potency [5],Potency [6],Potency [7],Potency [8],Potency [9],Potency [10],activity (max response) [9]
COc1cccc2cc(-c3nc(C4CCC(C(=O)O)CC4)n4ncnc(N)c34)[nH]c12 (stereo not drawn),461 nM (active) and 366 nM (active),580 nM (active) and 461 nM (active),0.296 µM (active),0.59 µM (active),0.59 µM (active),0.935 µM (active),1.18 µM (active),–,–,–,–
Cn1cnc2c(F)c(Nc3ccc(Br)cc3F)c(C(=O)NOCCO)cc21,0.206 µM (active),0.146 µM (active),–,–,–,–,–,inactive,17.8 µM (active),inactive,–
CCCC1OC2C[C@@H]3[C@H]4CCC5=CC(=O)C=C[C@]5(C)[C@H]4C(O)C[C@]3(C)[C@]2(C(=O)CO)O1 (stereo partly drawn),16.6 µM (active),7.42 µM (active),–,–,–,0.187 µM (active),0.132 µM (active),0.0132 µM (active),–,inactive,-12.3% (inactive)
Cc1cc(Nc2cc(N3CCN(C)CC3)nc(Sc3ccc(NC(=O)C4CC4)cc3)n2)n[nH]1,0.0461 µM (active),0.0291 µM (active),0.332 µM (active),0.296 µM (active),0.418 µM (active),–,0.332 µM (active),–,–,15.8 µM (active),–
COc1cccc2c(NCc3ccccc3)nc(-n3c(N)nc4ccccc43)nc12,2.35 µM (active),2.91 µM (active),–,16.6 µM (active),9.35 µM (active),5.9 µM (active),14.8 µM (active),18.7 µM (active),3.16 µM (active),5.62 µM (active),–
Cc1cc(C(=O)NOCCO)c(Nc2ccc(I)cc2F)n(C)c1=O,0.0525 µM (active),0.0411 µM (active),–,inactive,0.0662 µM (active),inactive,0.0074 µM (active),inactive,–,inactive,–
COc1cc2c(cc1Cc1cccc(Cl)c1F)c(=O)c(C(=O)O)cn2[C@H](CO)C(C)C,5.9 µM (active),7.42 µM (active),26.4 µM (active),16.6 µM (active),–,–,–,16.6 µM (active),–,25.1 µM (active),–
C[C@@H]1CC(=O)NN=C1c1ccc(NN=C(C#N)C#N)cc1,13.3 µM (active),15 µM (active),–,–,18.7 µM (active),–,16.6 µM (active),26.4 µM (active),–,inactive,-17.4% (inactive) and 2.94% (inactive) and -32.7% (inactive)
COC1=C(OC)C(=O)C(CCCCCCCCCCO)=C(C)C1=O,10.6 µM (active),10.6 µM (active) and 13.2 µM (active),inactive,–,inactive,inactive,–,–,4.11 µM (active) and 25.1 µM (active),2.91 µM (active) and 5.01 µM (active),–
CC1=C(C(=O)Nc2cc3cn[nH]c3cc2F)C(c2ccc(Cl)cc2F)N=C(c2ccnc(Cl)c2)N1 (stereo not drawn),4.61 µM (active),4.61 µM (active) and 5.9 µM (active),20.9 µM (active),–,16.6 µM (active),18.7 µM (active),–,20.9 µM (active),–,25.1 µM (active),–
CN1CCN(CCOc2cc(OC3CCOCC3)c3c(Nc4c(Cl)ccc5c4OCO5)ncnc3c2)CC1,6.51 µM (active) and 5.9 µM (active),9.2 µM (active) and 9.34 µM (active),–,29.6 µM (active),–,–,10.5 µM (active),18.7 µM (active),3.98 µM (active),31.6 µM (active),–
NCCCCNCCCN,5.9 µM (active),5.9 µM (active),–,18.7 µM (active),11.8 µM (active),13.2 µM (active),11.8 µM (active),23.5 µM (active),–,inactive,4.66% (inactive)
C[C@]1(CO)CN(c2cc(C(=O)Nc3ccc4c(c3)-c3c(c(C(N)=O)nn3-c3ccc(F)cc3)CC4)c(Cl)cn2)C[C@@]1(C)CO,3.66 µM (active),2.91 µM (active),16.6 µM (active),16.6 µM (active),–,–,18.7 µM (active),–,–,–,–
CC(C)n1cnc2c(NCCc3ccc(O)cc3)nc(-c3csc4ccccc34)nc21,14.8 µM (active),14.8 µM (active),–,14.8 µM (active),13.2 µM (active),7.43 µM (active),5.26 µM (active),13.2 µM (active),–,inactive,–
CN(c1ncccc1CNc1nc(Nc2ccc3c(c2)CC(=O)N3)ncc1C(F)(F)F)S(C)(=O)=O,0.366 µM (active),0.731 µM (active),–,–,2.96 µM (active),2.64 µM (active),1.05 µM (active),–,31.6 µM (active),–,–
COc1ccccc1N1CCN(CC(O)COc2cccc3ccccc23)CC1 (stereo not drawn),inactive,inactive,inactive,13.2 µM (active),–,–,–,–,–,inactive,-10.8% (inactive)
Oc1cc(-c2nc(-c3ccccc3)[nH]c2-c2ccncc2)ccc1Cl,6.51 µM (active),5.9 µM (active) and 3.66 µM (active),16.6 µM (active),–,inactive,–,–,–,17.8 µM (active),28.2 µM (active),–
O=C(NOCC1CC1)c1ccc(F)c(F)c1Nc1ccc(I)cc1Cl,3.76 µM (active),3.35 µM (active) and 2.91 µM (active) and 2.35 µM (active),–,2.64 µM (active),–,–,–,–,10.3 µM (active) and 4.47 µM (active),3.26 µM (active) and 6.31 µM (active),–

SMILES,Potency [1],Potency [2],Potency [3],Potency [4],Potency [5],Potency [6],Potency [7],Potency [8],Potency [9],Potency [10],activity (max response) [9]
CC(C)C[C@H](NC(=O)c1cc2ccccc2s1)C(=O)N1CCN(C(=O)[C@H](CO)NS(=O)(=O)c2ccc(Cl)cc2Cl)CC1,20.9 µM (active),16.6 µM (active),inactive,inactive,–,–,–,–,–,25.1 µM (active),–
Cc1nc2c(-c3cnc(N)nc3)nc(N3CCOCC3)nc2n1C(C)C,0.209 µM (active),326 nM (active) and 468 nM (active),–,0.0186 µM (active),–,–,–,0.0234 µM (active),–,0.562 µM (active),–
CC(C)(O)CC(=O)NCCn1ccc2ncnc(Nc3ccc(Oc4cccc(C(F)(F)F)c4)c(Cl)c3)c21,14.6 µM (active) and 16.6 µM (active),9.2 µM (active) and 6.61 µM (active),9.35 µM (active),–,–,20.9 µM (active),–,–,14.1 µM (active),8.91 µM (active),–
Cc1c(CN2CCN(S(C)(=O)=O)CC2)sc2c(N3CCOCC3)nc(-c3cnc(N)nc3)nc12,0.146 µM (active),0.366 µM (active),0.418 µM (active),–,–,–,–,–,–,0.794 µM (active),–
CCN1CCC(n2cc(CNc3cc(Cl)c4ncc(C#N)c(Nc5ccc(F)c(Cl)c5)c4c3)nn2)CC1,13 µM (active),11.6 µM (active),4.18 µM (active),18.7 µM (active),18.7 µM (active),3.32 µM (active),13.2 µM (active),–,–,31.6 µM (active),–
N#Cc1c(NC(=O)c2cccc3ccccc23)sc2c1CCCC2,0.116 µM (active),0.186 µM (active),0.59 µM (active),0.662 µM (active),0.469 µM (active),0.418 µM (active),0.372 µM (active),–,0.282 µM (active),0.562 µM (active),–
CN(C)c1nc(Cc2ccc(NC(=O)c3ccc4ccccc4c3)cc2)nc(Cl)c1CC(=O)O,inactive,inactive,–,2.96 µM (active),inactive,–,inactive,5.26 µM (active),–,–,–
OCCN1CCN(CCCN2c3ccccc3Sc3ccc(C(F)(F)F)cc32)CC1,16.8 µM (active) and 5.25 µM (active),26.6 µM (active) and 5.25 µM (active),7.43 µM (active),–,–,–,–,14.8 µM (active),–,inactive,8.75% (inactive)
CCn1cc(C(=O)O)c(=O)c2cc(F)c(N3CCN(C)CC3)cc21,inactive,inactive and 16.6 µM (active),–,4.18 µM (active),inactive,inactive,inactive,4.69 µM (active),–,inactive,10.8% (inactive) and 4.42% (inactive)
CCC[C@H](Nc1nc(-c2ccc(NC(=O)NCC)c(OC)c2)ncc1C)c1cccnc1,0.0742 µM (active),0.118 µM (active),0.0418 µM (active),–,0.0418 µM (active),–,–,0.0418 µM (active),0.224 µM (active),–,–
C[N+](C)(C)CC[N+]1(C)Cc2c(Cl)c(Cl)c(Cl)c(Cl)c2C1,inactive,inactive,–,–,–,–,–,–,–,–,6.09% (inactive)
C=CC(=O)Nc1cccc(Sc2nc(Nc3ccc(N4CCN(C)CC4)cc3)ncc2Cl)c1,580 nM (active) and 590 nM (active),580 nM (active) and 742 nM (active),–,–,23.5 µM (active),–,16.6 µM (active),–,2 µM (active),3.16 µM (active),–
CC(C)n1c(/C=C/[C@H](O)C[C@H](O)CC(=O)O)c(-c2ccc(F)cc2)c2ccccc21,2.63 µM (active),1.32 µM (active),–,–,–,–,–,–,17.8 µM (active),–,–
CCCCCCC[N+](CC)(CC)CCCCc1ccc(Cl)cc1,1.68 µM (active),2.11 µM (active),–,–,–,–,–,–,5.8 µM (active),–,–
Cc1cc(OCCOCC[N+](C)(C)Cc2ccccc2)ccc1C(C)(C)CC(C)(C)C,3.35 µM (active),2.66 µM (active),–,–,–,–,–,–,5.8 µM (active),–,–
NC(=NCc1ccccc1)NC(=O)c1nc(Cl)c(N)nc1N,3.32 µM (active),5.25 µM (active),–,–,inactive,–,14.8 µM (active),–,–,–,–
CN(C)CCc1c[nH]c2ccc(CS(=O)(=O)N3CCCC3)cc12,inactive,inactive,–,–,inactive,5.9 µM (active),14.8 µM (active),–,–,inactive,-4.49% (inactive) and 5.74% (inactive)
CCOC(=N)c1nc2ccc3ncnc(Nc4cc(F)c(F)cc4Cl)c3c2s1,7.42 µM (active),7.42 µM (active),–,–,–,–,–,–,–,–,-16.7% (inactive)
